Experimental data reported in PubChem BioAssay (Tox21).
Results filed as inconclusive are left out. The source made the active and inactive calls. Unless noted, the call rests on the fitted dose curve; in most records, active means well fitted curve in the direction sought with a large enough effect in the repeat runs; inconclusive means weak or mixed curves; inactive means no such curve, though single readings can be large; an effect the other way counts as inactive or inconclusive.

What was measured:
[1] = qHTS assay to identify small molecule agonists of the peroxisome proliferator-activated receptor delta (PPARd) signaling pathway - cell viability counter screen (AID 743211); further: on the % scale 0 is the no-effect control and ±100 the full control effect; nearly all actives have a fitted effect of over 55% in size
Summary of the method: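 qHTS cell viability: PPARd-bla HEK293H; 17 h cpd, 37C; CellTiter-Glo, luminescence at 30 min RT.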

[2] = target: Peroxisome proliferator-activated receptor delta (Homo sapiens) (UniProt Q03181); assay: qHTS assay to identify small molecule agonists of the peroxisome proliferator-activated receptor delta (PPARd) signaling pathway (AID 743212; calls by dose curve; further: on the % scale 0 is the no-effect control and ±100 the full control effect)
Summary of the method: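 A PPARd-bla HEK293H line with beta-lactamase under an Upstream Activator Sequence is treated with compounds at 37 C. Substrate loading for 2 h at room temperature precedes the fluorescence measurement.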

[3] = target: Peroxisome proliferator-activated receptor delta (Homo sapiens) (UniProt Q03181); assay: qHTS assay to identify small molecule antagonists of the peroxisome proliferator-activated receptor delta (PPARd) signaling pathway (AID 743215; active means well fitted inhibition curve with a large enough effect in the signal ratio in the repeat runs, not every such curve was filed as active; the % refers to the signal ratio;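 further: cells stimulated with agonist L165041 at 300 nM final during compound exposure; series mostly up to about 62 µM; on the % scale 0 is the no-effect control and ±100 the full control effect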)
Summary of the method: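 PPARd UAS-bla HEK293H cells were pre-incubated 5 h at 37 C, then given test compounds in DMSO plus agonist L165041 (300 nM final). After 17 h at 37 C, beta-lactamase FRET substrate was added; fluorescence read after 2 h at room temperature.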

[4] = target: Bile acid receptor (Homo sapiens) (UniProt Q96RI1); assay: qHTS assay to identify small molecule antagonists of the farnesoid-X-receptor (FXR) signaling pathway (AID 743217; active means well fitted inhibition curve with a large enough effect in the signal ratio in the repeat runs, not every such curve was filed as active; the % refers to the signal ratio; further: on the % scale 0 is the no-effect control and ±100 the full control effect)
Summary of the method: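 FXR-UAS-bla HEK 293T cells pre-incubated 5 h at 37 °C, then exposed to compounds with chenodeoxycholic acid (50 uM final) for 16 h at 37 °C. Beta-lactamase reporter read by LiveBLAzer B/G FRET substrate fluorescence after 2 h at room temperature.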

[5] = qHTS assay to identify small molecule agonists of the farnesoid-X-receptor (FXR) signaling pathway - cell viability counter screen (AID 743218); further: on the % scale 0 is the no-effect control and ±100 the full control effect; nearly all actives have a fitted effect of over 45% in size
Summary of the method: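 FXR-UAS-bla HEK 293T cells, plated 5 h at 37 C, were exposed to compounds for 16 h at 37 C. CellTiter-Glo was then added to the same wells as the bla readout; luminescence read after 30 min at room temperature.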

[6] = target: Bile acid receptor (Homo sapiens) (UniProt Q96RI1); assay: qHTS assay to identify small molecule agonists of the farnesoid-X-receptor (FXR) signaling pathway (AID 743220; active means well fitted activation curve with a large enough effect in the signal ratio in the repeat runs, not every such curve was filed as active; the % refers to the signal ratio; further: on the % scale 0 is the no-effect control and ±100 the full control effect)
Summary of the method: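 Beta-lactamase reporter under UAS control in GeneBLAzer FXR HEK 293T cells (5000/well) measured with LiveBLAzer FRET substrate after 2 h at room temperature. Compound exposure lasted 16 h at 37C.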

[7] = qHTS assay to identify small molecule antagonists of the farnesoid-X-receptor (FXR) signaling pathway - cell viability counter screen (AID 743221; active means well fitted cell-killing curve with a large enough effect in the repeat runs, not every such curve was filed as active; further: on the % scale 0 is the no-effect control and ±100 the full control effect; nearly all actives have a fitted effect of over 50% in size)
Summary of the method: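 After a 5 h settling period, FXR-bla HEK 293T cells receive compound and chenodeoxycholic acid (50 uM final) and incubate 16 h at 37 C; CellTiter-Glo luminescence, read after 30 min at room temperature, reports cell viability.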

[8] = target: Vitamin D3 receptor (Homo sapiens) (UniProt P11473); assay: qHTS assay to identify small molecule agonists of the vitamin D receptor (VDR) signaling pathway (AID 743222; calls by dose curve; further: on the % scale 0 is the no-effect control and ±100 the full control effect)
Summary of the method: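 VDR-bla cells were plated 4 h at 37C/5% CO2, then exposed to compounds in DMSO for 16 h. After LiveBLAzer B/G FRET substrate addition and 2 h at room temperature, beta-lactamase reporter fluorescence was read.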

[9] = target: Vitamin D3 receptor (Homo sapiens) (UniProt P11473); assay: qHTS assay to identify small molecule antagonists of the vitamin D receptor (VDR) signaling pathway (AID 743223; active means well fitted inhibition curve with a large enough effect in the signal ratio in the repeat runs, not every such curve was filed as active; the % refers to the signal ratio; further: on the % scale 0 is the no-effect control and ±100 the full control effect)
Summary of the method: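 Reporter line VDR-bla; stimulus 1alpha,25-(OH)2 vitamin D3, 3 nM final; compound co-addition, 16 h 37C/5% CO2; LiveBLAzer B/G substrate 2 h RT; fluorescence intensity.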

[10] = qHTS assay to identify small molecule agonists of the vitamin D receptor (VDR) signaling pathway - cell viability counter screen (AID 743224); further: series mostly up to about 63 µM; on the % scale 0 is the no-effect control and ±100 the full control effect; nearly all actives have a fitted effect of over 50% in size
Summary of the method: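 VDR-bla cells were preincubated 4 h at 37C/5% CO2, then exposed to compounds for 16 h. After the 2 h room-temperature bla FRET read, CellTiter-Glo was added to the same wells and luminescence read after 30 min.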

[11] = qHTS assay to identify small molecule agonists of the NFkB signaling pathway - cell viability counter screen (AID 1159515; calls by dose curve; further: series mostly up to about 61 µM; on the % scale 0 is the no-effect control and ±100 the full control effect; nearly all actives have a fitted effect of over 55% in size)
Summary of the method: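 NFkB-bla ME-180 cells, 2,000/well, were plated overnight at 37 C, 5% CO2, then exposed to compounds in DMSO for 5 hr. After the bla FRET read, CellTiter-Glo was added to the same wells; luminescence was read after 30 min at room temperature.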

[12] = qHTS assay to identify small molecule agonists of the endoplasmic reticulum stress response signaling pathway (AID 1159516; active means well fitted activation curve with a large enough effect in the signal ratio in the repeat runs, not every such curve was filed as active; the % refers to the signal ratio; further: on the % scale 0 is the no-effect control and ±100 the full control effect)
Summary of the method: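 CellSensor ESRE-bla HeLa cells, carrying a beta-lactamase reporter driven by the ER stress response element, were plated overnight and exposed to compounds for 5 hr at 37 C. Reporter activity was read as FRET substrate fluorescence after 2 hr at room temperature.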

[13] = qHTS assay to identify small molecule antagonists of the retinoid-related orphan receptor gamma (ROR-gamma) signaling pathway - cell viability counter screen (AID 1159520); further: on the % scale 0 is the no-effect control and ±100 the full control effect; nearly all actives have a fitted effect of over 50% in size
Summary of the method: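 Tet-on ROR gamma CHO cells (1,000/well) were plated 4 hr, given compounds in DMSO for 2 hr at 37 C, then induced with 1 uM final doxycycline for 16 hr. Viability was read as ATP by CellTiter-Glo luminescence after 30 min.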

[14] = target: Nuclear receptor ROR-gamma (Homo sapiens) (UniProt P51449); assay: qHTS assay to identify small molecule antagonists of the retinoid-related orphan receptor gamma (ROR-gamma) signaling pathway (AID 1159521; further: nearly all actives have a fitted effect of over 50% in size; further: potency means the concentration at half of the fitted maximal effect)
Summary of the method: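 Decreased RORE-driven luciferase luminescence indicates antagonism. Tet-on RORγ CHO cells received compound, then 1 uM final doxycycline 2 h later; signal read after 16 h incubation.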

[15] = qHTS assay to identify small molecule agonists of the AP-1 signaling pathway - cell viability counter screen (AID 1159525; calls by dose curve; further: nearly all actives have a fitted effect of over 55% in size)
Summary of the method: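 ME-180 AP-1-bla, 2500 cells/well, Opti-MEM + 0.5% dialyzed FBS; overnight 37 °C; cpd 15-pt titration, 5 h 37 °C; CellTiter-Glo 30 min RT; luminescence read; normalised to TOAB and DMSO controls.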

[16] = qHTS assay to identify small molecule agonists of the AP-1 signaling pathway (AID 1159526; calls by dose curve; further: potency means the concentration at half of the fitted maximal effect)
[17] = target: Retinoic acid receptor RXR-alpha (Homo sapiens) (UniProt P19793); assay: qHTS assay to identify small molecule agonists of the RXR signaling pathway (AID 1159527; calls by dose curve; further: on the % scale 0 is the no-effect control and ±100 the full control effect; nearly all actives have a fitted effect of over 35% in size)
Summary of the method: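 16 hr incubation of compound-treated RXR-alpha-UAS-bla HEK 293T cells (2% charcoal-stripped FBS, 37 C) preceded a 2 hr room-temperature LiveBLAzer FRET substrate step and blue/green fluorescence measurement.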

[18] = qHTS assay to identify small molecule antagonists of the peroxisome proliferator-activated receptor delta (PPARd) signaling pathway - cell viability counter screen (AID 743213)
Summary of the method: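 In this counter screen, HEK293H cells carrying a UAS-beta-lactamase reporter are co-treated with test compounds and 300 nM L165041 (final) for 17 h at 37 C; cell viability is quantified by CellTiter-Glo luminescence.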

[19] = qHTS assay to identify small molecule antagonists of the vitamin D receptor (VDR) signaling pathway - cell viability counter screen (AID 743225)
Summary of the method: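 Parallel cytotoxicity test: VDR-UAS-bla HEK 293T, 3 nM (final) 1-alpha,25-dihydroxyvitamin D3 with test compound, 16 h, 37C. Endpoint is CellTiter-Glo luminescence in the same wells.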

Sequence of Bile acid receptor (Homo sapiens) (Q96RI1 whole entry, looked up): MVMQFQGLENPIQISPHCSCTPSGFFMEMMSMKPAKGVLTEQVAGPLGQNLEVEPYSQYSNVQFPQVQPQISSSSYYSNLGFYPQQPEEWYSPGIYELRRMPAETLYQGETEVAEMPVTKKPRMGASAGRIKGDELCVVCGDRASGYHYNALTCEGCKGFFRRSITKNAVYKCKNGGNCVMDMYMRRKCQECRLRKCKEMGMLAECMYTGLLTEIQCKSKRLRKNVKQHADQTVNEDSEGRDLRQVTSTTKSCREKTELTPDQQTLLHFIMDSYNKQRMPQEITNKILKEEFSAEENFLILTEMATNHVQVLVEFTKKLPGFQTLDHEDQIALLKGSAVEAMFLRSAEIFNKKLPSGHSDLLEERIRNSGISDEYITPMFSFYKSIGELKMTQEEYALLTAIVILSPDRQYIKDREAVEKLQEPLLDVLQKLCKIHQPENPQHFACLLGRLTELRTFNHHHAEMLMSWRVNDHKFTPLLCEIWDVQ
Sequence of Peroxisome proliferator-activated receptor delta (Homo sapiens) (Q03181 whole entry, looked up): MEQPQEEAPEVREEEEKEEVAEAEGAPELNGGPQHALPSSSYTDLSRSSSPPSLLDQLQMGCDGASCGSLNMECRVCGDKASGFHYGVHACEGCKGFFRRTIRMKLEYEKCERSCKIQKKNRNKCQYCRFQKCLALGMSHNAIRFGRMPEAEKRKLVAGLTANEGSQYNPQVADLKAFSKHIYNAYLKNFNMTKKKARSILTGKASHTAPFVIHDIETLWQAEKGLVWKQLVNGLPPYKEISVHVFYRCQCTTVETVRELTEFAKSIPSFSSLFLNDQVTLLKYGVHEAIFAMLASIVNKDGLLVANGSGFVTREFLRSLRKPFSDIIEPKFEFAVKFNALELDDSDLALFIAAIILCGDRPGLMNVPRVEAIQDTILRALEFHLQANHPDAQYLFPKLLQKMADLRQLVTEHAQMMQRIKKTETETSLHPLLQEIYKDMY
Sequence of Retinoic acid receptor RXR-alpha (Homo sapiens) (P19793 whole entry, looked up): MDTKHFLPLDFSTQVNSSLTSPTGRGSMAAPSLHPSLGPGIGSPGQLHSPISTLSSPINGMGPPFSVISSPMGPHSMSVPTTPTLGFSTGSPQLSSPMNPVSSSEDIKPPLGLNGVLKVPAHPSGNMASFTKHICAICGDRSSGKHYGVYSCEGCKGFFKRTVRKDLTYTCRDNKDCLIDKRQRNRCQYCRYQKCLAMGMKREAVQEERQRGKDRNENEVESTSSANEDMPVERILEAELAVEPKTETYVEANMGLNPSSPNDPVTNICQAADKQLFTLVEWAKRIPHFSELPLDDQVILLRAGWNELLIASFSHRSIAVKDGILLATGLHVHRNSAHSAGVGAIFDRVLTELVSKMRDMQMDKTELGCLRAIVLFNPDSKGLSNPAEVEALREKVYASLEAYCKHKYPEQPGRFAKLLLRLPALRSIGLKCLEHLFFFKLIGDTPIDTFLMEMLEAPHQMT
Sequence of Vitamin D3 receptor (Homo sapiens) (P11473 whole entry, looked up): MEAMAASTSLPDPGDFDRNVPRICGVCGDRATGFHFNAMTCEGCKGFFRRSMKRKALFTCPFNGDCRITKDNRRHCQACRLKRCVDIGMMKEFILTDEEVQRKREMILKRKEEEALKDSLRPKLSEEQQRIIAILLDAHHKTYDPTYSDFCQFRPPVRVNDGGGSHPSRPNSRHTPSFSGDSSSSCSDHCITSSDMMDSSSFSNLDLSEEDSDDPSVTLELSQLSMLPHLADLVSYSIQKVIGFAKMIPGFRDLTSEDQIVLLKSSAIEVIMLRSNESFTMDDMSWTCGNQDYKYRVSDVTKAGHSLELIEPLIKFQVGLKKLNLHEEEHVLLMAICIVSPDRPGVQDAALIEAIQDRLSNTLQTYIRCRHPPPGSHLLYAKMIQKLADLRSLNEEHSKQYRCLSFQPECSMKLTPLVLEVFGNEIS

CC(CO)Oc1ccccc1 (configuration not stated)
inactive: Potency [1] | Potency [2] | Potency [3] | Potency [4] | Potency [5] | Potency [6] | Potency [7] | Potency [8] | Potency [9] | Potency [10] | Potency [11] | Potency [12] | Potency [13] | Potency [14] | Potency [15] | Potency [16] | Potency [17]

C=C(CC)C(=O)c1ccc(OCC(=O)O)c(Cl)c1Cl
inactive: Potency [1] | Potency [18] | Potency [5] | Potency [7] | Potency [10] | Potency [11] | Potency [12] | Potency [13] | Potency [15]
active: Potency [14] 54.1 µM

C=CCn1c(=O)n(CC=C)c(=O)n(CC=C)c1=O
inactive: Potency [1] | Potency [2] | Potency [18] | Potency [3] | Potency [5] | Potency [7] | Potency [8] | Potency [9] | Potency [10] | Potency [11] | Potency [12] | Potency [13] | Potency [14] | Potency [15] | Potency [16]

S=c1nccc[nH]1
active: Potency [16] 49.1 µM
inactive: Potency [1] | Potency [2] | Potency [18] | Potency [3] | Potency [4] | Potency [5] | Potency [6] | Potency [7] | Potency [10] | Potency [19] | Potency [11] | Potency [12] | Potency [13] | Potency [15] | Potency [17]

CCCCCCCCCCOC(=O)c1ccccc1C(=O)OCCCCCCCC
inactive: Potency [1] | Potency [2] | Potency [18] | Potency [5] | Potency [7] | Potency [10] | Potency [19] | Potency [11] | Potency [12] | Potency [13] | Potency [14] | Potency [15] | Potency [16] | Potency [17]

C[C@H]1NCc2cc(-c3ccc4c(=O)c(C(=O)O)cn(C5CC5)c4c3OC(F)F)ccc21
inactive: Potency [1] | Potency [2] | Potency [3] | Potency [5] | Potency [7] | Potency [8] | Potency [10] | Potency [19] | Potency [11] | Potency [12] | activity, negative = cytotoxicity [13] -17.1% [at 19 µM] | viability change, negative = cytotoxic [15] 1.98% [at 15.8 µM] | activation [16] -2.94% [at 15.8 µM] | activation [17] -4.06% [at 15.8 µM]

CCCCCc1ccc(Cl)cc1
inactive: Potency [1] | Potency [2] | Potency [18] | Potency [3] | Potency [4] | Potency [5] | Potency [6] | Potency [7] | Potency [10] | Potency [19] | Potency [11] | Potency [12] | Potency [13] | Potency [15] | Potency [16] | Potency [17]

CCC(CC)C(C)CCOC(C)=O (configuration not stated)
inactive: Potency [1] | Potency [2] | Potency [18] | Potency [3] | Potency [7] | Potency [8] | Potency [10] | Potency [19] | Potency [11] | Potency [12] | Potency [13] | Potency [14] | Potency [15] | Potency [16] | Potency [17]
